Laboratory results published in PubChem BioAssay (EPA / NIEHS).
Records with an inconclusive call do not appear. Activity calls are given as the source filed them. How the source made its calls: active means hit-call score of the fitted dose curve at least 0.9, where 1 is the maximum; inconclusive means response in the unintended direction; inactive means score below 0.9.

Target: Bile acid receptor (Homo sapiens) (UniProt Q96RI1)
Experiment: OT_FXR_FXRSRC1_1440: Odyssey Thera (OT) 24-hour HEK293T Protein-Complementation Assay for Farnesoid X receptor/SRC-1 Co-activator (AID 2283384)
Protocol: OT_FXR_FXRSRC1_1440 is a cell-based assay that uses HEK293T, a human kidney cell line, with measurements taken at 24 hours after chemical dosing in a 384-well plate.OT_FXR_FXRSRC1_1440 is one of one assay component(s) measured or calculated from the OT_FXR_FXRSRC1_1440 assay. It is designed to make measurements of protein fragment complementation, a form of binding reporter, as detected with fluorescence intensity signals by Protein-fragment Complementation technology.Data from the assay component OT_FXR_FXRSRC1_1440 was analyzed into 1 assay endpoint. This assay endpoint, OT_FXR_FXRSRC1_1440, was analyzed in the positive analysis fitting direction relative to DMSO as the negative control and baseline of activity. Using a type of binding reporter, measures of receptor for gain-of-signal activity can be used to understand the binding at the pathway-level as they relate to the gene NR1H4. Furthermore, this assay endpoint can be referred to as a primary readout, because the performed assay has only produced 1 assay endpoint. To generalize the intended target to other relatable targets, this assay endpoint is annotated to the nuclear receptor intended target family, where the subfamily is non-steroidal.
Protein-fragment complementation assay, or PCA, is a method for the identification and quantification of protein-protein interactions. In the PCA, the proteins of interest ("bait" and "prey") are each covalently linked to fragments of a third protein (e.g. DHFR, which acts as a "reporter"). Interaction between the bait and the prey proteins brings the fragments of the reporter protein in close proximity to allow them to form a functional reporter protein whose activity can be measured.

Sequence of Bile acid receptor (Homo sapiens) (Q96RI1 whole entry, looked up): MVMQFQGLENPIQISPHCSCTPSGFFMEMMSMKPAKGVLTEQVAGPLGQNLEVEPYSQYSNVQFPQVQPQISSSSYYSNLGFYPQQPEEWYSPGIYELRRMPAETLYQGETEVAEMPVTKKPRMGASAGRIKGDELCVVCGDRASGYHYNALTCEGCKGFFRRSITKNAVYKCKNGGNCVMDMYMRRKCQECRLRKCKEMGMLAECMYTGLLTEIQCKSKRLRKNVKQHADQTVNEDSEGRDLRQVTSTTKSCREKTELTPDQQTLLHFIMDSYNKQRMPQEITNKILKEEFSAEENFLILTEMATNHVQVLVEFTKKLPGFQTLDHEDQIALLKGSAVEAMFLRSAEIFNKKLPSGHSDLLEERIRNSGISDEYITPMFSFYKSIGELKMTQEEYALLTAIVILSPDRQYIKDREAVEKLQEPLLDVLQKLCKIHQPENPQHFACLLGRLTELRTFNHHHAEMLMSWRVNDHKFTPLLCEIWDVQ

Compound | outcome | AC50
O=C(OCCOCCOCCOC(=O)c1ccccc1)c1ccccc1 | inactive | –
c1ccc(B(c2ccccc2)c2ccccc2)cc1 | inactive | –
CCCCC(CC)COP(=O)(O)OCC(CC)CCCC (stereo not given) | – | 71.8 µM (active)
COC(=O)C1CCC(C(=O)OC)CC1 (stereo not given) | inactive | –
O=S(=O)(O)c1ccc2ccccc2c1 | inactive | –
C#C[C@]1(O)CC[C@H]2[C@@H]3CCc4cc(OC)ccc4[C@H]3CC[C@@]21C | – | 46.8 µM (active)
CNC(=S)NC | inactive | –
CCCCCCC(C)OC(=O)CCCCC(=O)OC(C)CCCCCC (stereo not given) | inactive | –
CC(CCl)OP(=O)(OC(C)CCl)OC(C)CCl (stereo not given) | inactive | –
[Co] | inactive | –
CCCCOc1ccc(N)cc1 | – | 36.9 µM (active)
CCCCCCOC(=O)c1ccccc1O | inactive | –
CC(C)OC(=O)c1ccccc1C(=O)OC(C)C | inactive | –
CN(C)Cc1ccccc1O | inactive | –
C(=C(c1ccccc1)c1ccccc1)c1ccccc1 | – | 76.8 µM (active)
